# Values joined by “and” are separate entries in the source; they are usually repeats but may differ in a detail not shown here. Identical values can stand only once. The campaign covered roughly 6,400 compounds. About 610 (9.5%) were called active. Rule as the data show it: active = activity change below about -70%; inconclusive = no clear call, values can overlap the other calls; inactive = above that. This excerpt belongs to a sample that is enriched for actives. The source holds several records for some structures; these can differ, active in one and inactive in another.
# Assay: Toxoplasma gondii ME49Luc growth in HeLa cells, luciferase, no IFN-y, primary screen (AID 1259421)
# Conditions: T. gondii ME49Luc in HeLa, 72 h, stronger effect = lower value, concentration not given here
row,Compound,"activity change, negative = inhibition"
1,COc1ccc(-c2cc(=O)c3c(OC)c(OC)c(OC)cc3o2)cc1OC,-3.44% (inactive)
2,CO[C@@]1(NC(=O)C2SC(=C(C(N)=O)C(=O)O)S2)C(=O)N2C(C(=O)O)=C(CSc3nnnn3C)CSC21 (stereo partly specified),5.67% (inactive)
3,O=C(CCCCCCC(=O)Nc1cccnc1)NO,-92.1% (active)
4,OC1CCC(Nc2ncc3nc(Nc4c(F)cc(F)cc4F)n([C@H]4CCOC4)c3n2)CC1 (stereo partly specified),-77.1% (active)
5,CC1=CC(=O)c2ccccc2C1=O,2.88% (inactive) and 20.5% (inactive)
6,COC(=O)c1ccccc1NC(=O)c1ccc(F)cc1,31.7% (inactive) and 41.2% (inactive)
7,Clc1ccc(C(Cn2ccnc2)OCc2ccsc2Cl)c(Cl)c1 (stereo unspecified),-28.7% (inactive) and -2.79% (inactive)
8,C=C1CCC2[C@](C)(CO)[C@H](O)CC[C@@]2(C)[C@@H]1C/C=C1/C(=O)OC[C@H]1O (stereo partly specified),9.67% (inactive)
9,Cc1nc2ccccc2n1Cc1ccc(Cl)cc1,-8.55% (inactive)
10,CC1(C)C2CC[C@]3(C)C(C(=O)C=C4[C@H]5C[C@@](C)(C(=O)O)CC[C@]5(C)CC[C@]43C)[C@@]2(C)CC[C@@H]1O (stereo partly specified),1.01% (inactive)
11,CCCCC(=O)O[C@]1(C(=O)CO)[C@@H](C)CC2C3CCC4=CC(=O)C=C[C@]4(C)[C@@]3(F)C(O)C[C@@]21C (stereo partly specified),1.05% (inactive)
12,CCN(CC)S(=O)(=O)c1ccc(C(=O)O)cc1,-0.641% (inactive) and 12.4% (inactive)
13,COc1c(N2C[C@@H]3CCCN[C@@H]3C2)c(F)cc2c(=O)c(C(=O)O)cn(C3CC3)c12,-7.38% (inactive)
14,C/C=N/N(C)C=O,3.01% (inactive)
15,O=c1cc(N2CCOCC2)nc2c3ccccc3ccn12,7.41% (inactive)
16,CCc1cc(C(C)=O)c(O)cc1OCCCCCC(C)(C)c1nn[nH]n1,50.8% (inactive) and 31.2% (inactive)
17,O=C(c1ccc(C(=O)N2CCC(N3CCCC3)CC2)c(Nc2ccccc2)c1)N1CCC(N2CCCC2)CC1,-4.76% (inactive)
18,COCCn1c2c([n+](Cc3cnccn3)c1C)C(=O)c1ccccc1C2=O,-83.1% (active) and -81.3% (active)
19,CNC(=O)c1ccc(C)c(-n2c(C)cc(OCc3ccc(F)cc3F)c(Br)c2=O)c1,9.8% (inactive)
20,COc1c(OC)c2occc2c2oc(=O)ccc12,9.46% (inactive)
21,COc1cccc2c1C(=O)c1c(O)c3c(c(O)c1C2=O)C[C@@](O)(C(=O)CO)C[C@@H]3O[C@H]1C[C@H](N)[C@H](O)[C@H](C)O1,-78.1% (active) and -79.4% (active)
22,Cc1ncc(NC(=O)c2ccc(CN3CCN(C)CC3)c(C(F)(F)F)c2)cc1Nc1nccc(-c2cccnc2)n1,-77.9% (active)
23,CCc1cnn2c(NCc3ccc[n+]([O-])c3)cc(N3CCCC[C@H]3CCO)nc12,-74.2% (active)
24,CCC(=O)O[C@@H](OP(=O)(CCCCc1ccccc1)CC(=O)N1C[C@H](C2CCCCC2)C[C@H]1C(=O)O)C(C)C (stereo partly specified),11.7% (inactive)
25,COc1cc(N2CCC(N(C)C)CC2)ccc1Nc1ncc(Cl)c(Nc2ccccc2P(C)(C)=O)n1,-60.2% (inactive)
26,CC(C)(C)C(=O)OCOP(=O)(COCCn1cnc2c(N)ncnc21)OCOC(=O)C(C)(C)C,-84.5% (active) and -86.9% (active)

row,Compound,"activity change, negative = inhibition"
1,CC1(CN)Cc2ccccc2C1,26% (inactive)
2,CC1=C(/C=C/C(C)=C/C=C/C(C)=C/C=O)C(C)(C)CCC1,16.4% (inactive)
3,O=C(c1ccc2nccnc2c1)N1CCCCC1,3.08% (inactive)
4,CNC(=O)[C@@H](NC(=O)[C@H](CC(C)C)[C@H](O)C(=O)NO)C(C)(C)C,11.5% (inactive)
5,CCc1cc2c(cc1N1CCC(N3CCOCC3)CC1)C(C)(C)c1[nH]c3cc(C#N)ccc3c1C2=O,16.2% (inactive)
6,CC(C)(C)n1nc(-c2ccc(Cl)cc2)c2c(N)ncnc21,-91.7% (active)
7,OCc1cc2ncnc(Nc3ccc(O)c(Br)c3)c2cc1CO,-79.3% (active)
8,C[C@@H]1O[C@@H](Oc2c(-c3cc(O)c(O)c(O)c3)oc3cc(O)cc(O)c3c2=O)[C@@H](O)[C@H](O)[C@H]1O,8.81% (inactive)
9,O=c1[nH]c(=O)n([C@H]2CCCO2)cc1F,-87.1% (active) and -73.6% (active)
10,NCCCCCC(O)(P(=O)(O)O)P(=O)(O)O,13% (inactive)
11,CCCC[C@H](C)C[C@H](O)/C=C/[C@H]1[C@H](O)CC(=O)[C@@H]1CCCC/C=C/C(=O)O,-0.328% (inactive)
12,O=C(O)c1ccc2c3c1cccc3c(=O)n1c3ccccc3nc21,9.96% (inactive)
13,Cc1cc(/C(=C\Nc2ccc(Cl)cc2)C(=O)Nc2ccc(Cl)cc2)on1,18.7% (inactive)
14,CC[C@@]1(O)C(=O)OCc2c1cc1n(c2=O)Cc2cc3cc(O)ccc3nc2-1,-73.3% (active) and -92.8% (active)
15,COC(=O)C[C@H]1C(C)(C)[C@@H](O)[C@@H]2CC3=C4CC(O)O[C@@H](c5ccoc5)[C@]4(C)CCC3[C@@]1(C)C2=O (stereo partly specified),-4.18% (inactive)
16,NS(=O)(=O)c1cc2c(cc1Cl)NC(C1CC3C=CC1C3)NS2(=O)=O (stereo unspecified),-95.9% (active)
17,Nc1nc(-c2ccccc2)c(Br)c(=O)[nH]1,3.15% (inactive)
18,O=C(O)CC/C=C/CC1COC(c2ccccc2Cl)OC1c1ccccc1O (stereo unspecified),11.4% (inactive)
19,COC(=O)Nc1nc2ccc(SC(C)C)cc2[nH]1,-47% (inactive) and -32.6% (inactive)
20,CN1N=C(C(N)=O)CCC1=O,5.39% (inactive)
21,O=C(c1cncc(Br)c1)N1CCC(N2CCCC2)CC1,15.9% (inactive)
22,COc1cccc(Nc2c(C(N)=O)cnc3c(C)cc(S(=O)(=O)c4cccc(C(=O)N(C)C)c4)cc23)c1,-9.54% (inactive)
23,CCOC(=O)C1CN(Cc2ccccc2)C(=O)C1=O (stereo unspecified),16.6% (inactive) and 1.66% (inactive)
24,CCCCS(=N)(=O)CC[C@H](N)C(=O)O (stereo partly specified),0.306% (inactive)
25,NC(=O)c1cnc(N[C@@H]2CCCC[C@@H]2N)nc1Nc1cccc(-n2nccn2)c1,-82.6% (active) and -7.89% (inactive)
26,CO[C@@H]1[C@@H](O[C@@H]2O[C@H](C)[C@@H](O[C@H]3C[C@@](C)(O)[C@H](O)[C@H](C)O3)[C@H](N(C)C)[C@H]2O)[C@@H](CC=O)C[C@@H](C)[C@@H](O[C@H]2CC[C@H](N(C)C)[C@@H](C)O2)/C=C/C=C/C[C@H](C)OC(=O)C[C@H]1O,4.59% (inactive)

row,Compound,"activity change, negative = inhibition"
1,O[C@H](CNC[C@@H](O)[C@H]1CCc2cc(F)ccc2O1)[C@@H]1CCc2cc(F)ccc2O1,9.73% (inactive)
2,CCC(C)n1ncn(-c2ccc(N3CCN(c4ccc(OC[C@H]5CO[C@](Cn6cncn6)(c6ccc(Cl)cc6Cl)O5)cc4)CC3)cc2)c1=O (stereo partly specified),-63.1% (inactive) and -38.1% (inactive)
3,C[C@@H]([C@@H](O)c1ccc(O)cc1)N1CCC(O)(c2ccccc2)CC1,0.328% (inactive) and 9.44% (inactive)
4,Cc1nc(C)c(-c2ccc(C3CCC(CC(=O)O)CC3)cc2)nc1C(N)=O (stereo unspecified),21.5% (inactive)
5,C[C@@]1(C(=O)Nc2ccc(F)nc2)CCCN1c1nc(Nc2cc(C3CC3)[nH]n2)c2cccn2n1,-54.4% (inactive)
6,Cc1cc(C)c(Nc2ccnc(Nc3ccc(C#N)cc3)n2)c(C)c1,-44.9% (inactive)
7,Cc1nc(Nc2ncc(C(=O)Nc3c(C)cccc3Cl)s2)cc(N2CCN(CCO)CC2)n1,-75.5% (active) and -82.6% (active)
8,O=C(NC(Cc1c[nH]c2ccccc12)C(=O)O)c1ccc(Cl)cc1 (stereo unspecified),4.2% (inactive)
9,N#C/C(=C\c1ccc(O)c(O)c1)C(N)=O,16.2% (inactive) and 6.7% (inactive)
10,NC(Cc1ccc(F)cc1)C(=O)O (stereo unspecified),2.32% (inactive)
11,CN=C(NC)NCc1ccc(OC)cc1,0.956% (inactive)
12,Nc1c2c(nc3ccccc13)CCCC2O (stereo unspecified),8.95% (inactive)
13,CC(=O)c1ccc(O)c(C(N)=O)c1,7.8% (inactive)
14,NC1(C(=O)O)CC1,13.6% (inactive)
15,O=c1cc(-c2ccc(O)cc2)oc2cc(O[C@@H]3O[C@H](CO)[C@@H](O)[C@H](O)[C@H]3O[C@@H]3OC[C@](O)(CO)[C@H]3O)cc(O)c12,-2.43% (inactive)
16,N#C/C(=C/c1ccc(O)c(O)c1)C(=O)NCc1ccccc1,27.2% (inactive)
17,CC/C(=C(/c1ccccc1)c1ccc(OCCN(C)C)cc1)c1ccccc1,-72.4% (active)
18,CNC(=O)C1OC(n2cnc3c(NCc4cccc(I)c4)ncnc32)C(O)C1O (stereo unspecified),5.36% (inactive)
19,CNc1ncnc2c1ncn2[C@@H]1O[C@H](CO)[C@@H](O)[C@H]1O,13.6% (inactive)
20,Cn1ncc(Cl)c1-c1cc(C(=O)N[C@H](CN)Cc2cccc(F)c2)sc1Cl,-49.2% (inactive)
21,CC(C)[C@H](C(=O)Nc1ccc(C(=O)NO)cc1)c1ccccc1,-78.5% (active)
22,CC(O)C1C(=O)N2C(C(=O)O)=C(C3CCCO3)SC12 (stereo unspecified),5.92% (inactive)
23,O=C(O)C1CC(O)CN1 (stereo unspecified),-0.806% (inactive)
24,CC(=O)O[C@@H]1CC[C@@]2(C)C(C[C@@H](OC(C)=O)[C@@]3(C)C4=CC(=O)O[C@@H](c5ccoc5)[C@]4(C)CCC23)C1(C)C (stereo partly specified),12.5% (inactive)
